Reference: PubChem BioAssay AID1159580 (chemical genetic matrix, 2015)
Among all 5,500 compounds or so, about 2,000 (36%) were called active. Another 18% or so got no clear call; they are omitted. This is one part of the list. Values without a mark were called inactive. No stated cut-off is given here; in the data, active means normalized growth mostly below about 0.91 (no sharp cut-off); inconclusive means no clear call, values can overlap the other calls; inactive means mostly above about 0.92.

Experiment: chemical genetic growth profiling, strain panel (AID 1159580);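 further: tested at 20 µM; growth read once vehicle control cultures reached saturation at 30 °C; 1 = growth at the plate median or of vehicle wells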
Settings: growth OD

Compound: CCc1nc(N)nc(N)c1-c1ccc(Cl)cc1
- normalized growth (S. cerevisiae deletion strains, locus YJR075W, strain HOC1, stronger effect = lower value): 0.978
- normalized growth (S. cerevisiae deletion strains, locus YKL009W, strain mrt4, stronger effect = lower value): 1.01
- normalized growth (S. cerevisiae deletion strains, locus YKL068W, stronger effect = lower value): 1
- normalized growth (S. cerevisiae deletion strains, locus YKL085W, strain MDH1 (second series), stronger effect = lower value): 1
- normalized growth (S. cerevisiae deletion strains, locus YKL085W, strain MDH1, stronger effect = lower value): 1
- normalized growth (S. cerevisiae deletion strains, locus YKL160W, strain elf1, stronger effect = lower value): 0.948
- normalized growth (S. cerevisiae deletion strains, locus YKL190W, strain CNB1, stronger effect = lower value): 1.01
- normalized growth (S. cerevisiae deletion strains, locus YKR001C, strain vps1, stronger effect = lower value): 0.985
- normalized growth (S. cerevisiae deletion strains, locus YKR026C, strain gcn3, stronger effect = lower value): 1.2 [resistant] (active)
- normalized growth (S. cerevisiae deletion strains, locus YKR091W, strain srl3, stronger effect = lower value): 0.977
- normalized growth (S. cerevisiae deletion strains, locus YLL001W, strain dnm1, stronger effect = lower value): 0.942
- normalized growth (S. cerevisiae deletion strains, locus YLL026W, stronger effect = lower value): 0.992
- normalized growth (S. cerevisiae deletion strains, locus YLL041C, strain sdh2, stronger effect = lower value): 0.972
- normalized growth (S. cerevisiae deletion strains, locus YLR027C, strain aat2, stronger effect = lower value): 0.984
- normalized growth (S. cerevisiae deletion strains, locus YLR039C, strain RIC1, stronger effect = lower value): 1.09
- normalized growth (S. cerevisiae deletion strains, locus YLR058C, strain SHM2, stronger effect = lower value): 1.01
- normalized growth (S. cerevisiae deletion strains, locus YLR102C, strain apc9, stronger effect = lower value): 1
- normalized growth (S. cerevisiae deletion strains, locus YLR113W, strain HOG1, stronger effect = lower value): 1.04
- normalized growth (S. cerevisiae deletion strains, locus YLR221C, strain rsa3, stronger effect = lower value): 1
- normalized growth (S. cerevisiae deletion strains, locus YLR258W, strain gsy2, stronger effect = lower value): 0.98
- normalized growth (S. cerevisiae deletion strains, locus YLR262C, strain YPT6 (second series), stronger effect = lower value): 0.958
- normalized growth (S. cerevisiae deletion strains, locus YLR262C, strain YPT6, stronger effect = lower value): 1.15
- normalized growth (S. cerevisiae deletion strains, locus YLR268W, strain sec22, stronger effect = lower value): 0.968
- normalized growth (S. cerevisiae deletion strains, locus YLR320W, strain mms22, stronger effect = lower value): 0.99
- normalized growth (S. cerevisiae deletion strains, locus YLR330W, strain CHS5, stronger effect = lower value): 1.01
- normalized growth (S. cerevisiae deletion strains, locus YLR342W, strain FKS1 (second series), stronger effect = lower value): 0.952
- normalized growth (S. cerevisiae deletion strains, locus YLR342W, strain FKS1, stronger effect = lower value): 0.989
- normalized growth (S. cerevisiae deletion strains, locus YLR357W, strain rsc2, stronger effect = lower value): 0.96
- normalized growth (S. cerevisiae deletion strains, locus YLR370C, strain arc18, stronger effect = lower value): 0.972
- normalized growth (S. cerevisiae deletion strains, locus YLR371W, strain rom2, stronger effect = lower value): 1.01
- normalized growth (S. cerevisiae deletion strains, locus YLR384C, strain iki3, stronger effect = lower value): 0.964
- normalized growth (S. cerevisiae deletion strains, locus YLR418C, strain cdc73, stronger effect = lower value): 0.939
- normalized growth (S. cerevisiae deletion strains, locus YML016C, strain PPZ1, stronger effect = lower value): 0.999
- normalized growth (S. cerevisiae deletion strains, locus YML032C, strain rad52, stronger effect = lower value): 0.952
- normalized growth (S. cerevisiae deletion strains, locus YML120C, strain ndi1, stronger effect = lower value): 0.963
- normalized growth (S. cerevisiae deletion strains, locus YML124C, strain tub3, stronger effect = lower value): 1
- normalized growth (S. cerevisiae deletion strains, locus YMR058W, strain fet3, stronger effect = lower value): 0.988
- normalized growth (S. cerevisiae deletion strains, locus YMR078C, strain ctf18, stronger effect = lower value): 0.998
- normalized growth (S. cerevisiae deletion strains, locus YMR125W, strain sto1, stronger effect = lower value): 0.932
- normalized growth (S. cerevisiae deletion strains, locus YMR129W, stronger effect = lower value): 0.976
- normalized growth (S. cerevisiae deletion strains, locus YMR205C, strain PFK2, stronger effect = lower value): 0.956
- normalized growth (S. cerevisiae deletion strains, locus YMR223W, strain ubp8, stronger effect = lower value): 0.996
- normalized growth (S. cerevisiae deletion strains, locus YMR231W, strain pep5, stronger effect = lower value): 0.974
- normalized growth (S. cerevisiae deletion strains, locus YMR263W, strain SAP30, stronger effect = lower value): 1.01
- normalized growth (S. cerevisiae deletion strains, locus YMR307W, strain GAS1, stronger effect = lower value): 0.916
- normalized growth (S. cerevisiae deletion strains, locus YNL067W, strain RPL9B, stronger effect = lower value): 0.999
- normalized growth (S. cerevisiae deletion strains, locus YNL071W, strain lat1, stronger effect = lower value): 0.976
- normalized growth (S. cerevisiae deletion strains, locus YNL128W, strain TEP1, stronger effect = lower value): 1.02
- normalized growth (S. cerevisiae deletion strains, locus YNL153C, strain GIM3, stronger effect = lower value): 1.01
- normalized growth (S. cerevisiae deletion strains, locus YNL183C, strain NPR1, stronger effect = lower value): 0.998
- normalized growth (S. cerevisiae deletion strains, locus YNL209W, strain ssb2, stronger effect = lower value): 0.979
- normalized growth (S. cerevisiae deletion strains, locus YNL233W, strain BNI4, stronger effect = lower value): 0.991
- normalized growth (S. cerevisiae deletion strains, locus YNL248C, strain rpa49, stronger effect = lower value): 0.966
- normalized growth (S. cerevisiae deletion strains, locus YNL250W, strain rad50, stronger effect = lower value): 1
- normalized growth (S. cerevisiae deletion strains, locus YNL271C, strain bni1, stronger effect = lower value): 0.998
- normalized growth (S. cerevisiae deletion strains, locus YNL298W, strain CLA4, stronger effect = lower value): 1
- normalized growth (S. cerevisiae deletion strains, locus YNL307C, strain MCK1, stronger effect = lower value): 0.972
- normalized growth (S. cerevisiae deletion strains, locus YNL322C, strain KRE1 (second series), stronger effect = lower value): 0.975
- normalized growth (S. cerevisiae deletion strains, locus YNL322C, strain KRE1, stronger effect = lower value): 0.967
- normalized growth (S. cerevisiae deletion strains, locus YNR049C, strain mso1, stronger effect = lower value): 0.968
- normalized growth (S. cerevisiae deletion strains, locus YNR052C, strain pop2, stronger effect = lower value): 0.931
- normalized growth (S. cerevisiae deletion strains, locus YOL006C, strain TOP1, stronger effect = lower value): 1.03
- normalized growth (S. cerevisiae deletion strains, locus YOL012C, strain htz1): 0.833
- normalized growth (S. cerevisiae deletion strains, locus YOL147C, strain pex11, stronger effect = lower value): 0.995
- normalized growth (S. cerevisiae deletion strains, locus YOR001W, strain rrp6, stronger effect = lower value): 0.938
- normalized growth (S. cerevisiae deletion strains, locus YOR061W, strain CKA2, stronger effect = lower value): 1.01
- normalized growth (S. cerevisiae deletion strains, locus YOR069W, strain VPS5, stronger effect = lower value): 1
- normalized growth (S. cerevisiae deletion strains, locus YOR070C, strain gyp1, stronger effect = lower value): 0.998
- normalized growth (S. cerevisiae deletion strains, locus YOR080W, strain dia2, stronger effect = lower value): 0.951
- normalized growth (S. cerevisiae deletion strains, locus YOR083W, strain WHI5, stronger effect = lower value): 0.936
- normalized growth (S. cerevisiae deletion strains, locus YOR106W, strain vam3, stronger effect = lower value): 0.946
- normalized growth (S. cerevisiae deletion strains, locus YOR136W, strain idh2, stronger effect = lower value): 1.01
- normalized growth (S. cerevisiae deletion strains, locus YOR144C, strain elg1, stronger effect = lower value): 1.01
- normalized growth (S. cerevisiae deletion strains, locus YOR184W, strain ser1, stronger effect = lower value): 0.979
- normalized growth (S. cerevisiae deletion strains, locus YOR231W, strain MKK1, stronger effect = lower value): 1.02
- normalized growth (S. cerevisiae deletion strains, locus YOR265W, strain rbl2, stronger effect = lower value): 0.976
- normalized growth (S. cerevisiae deletion strains, locus YOR270C, strain vph1, stronger effect = lower value): 0.932
- normalized growth (S. cerevisiae deletion strains, locus YOR290C, strain snf2, stronger effect = lower value): 0.896
- normalized growth (S. cerevisiae deletion strains, locus YOR316C, strain cot1, stronger effect = lower value): 1
- normalized growth (S. cerevisiae deletion strains, locus YPL051W, strain arl3, stronger effect = lower value): 0.981
- normalized growth (S. cerevisiae deletion strains, locus YPL055C, strain LGE1, stronger effect = lower value): 1
- normalized growth (S. cerevisiae deletion strains, locus YPL078C, strain atp4, stronger effect = lower value): 0.959
- normalized growth (S. cerevisiae deletion strains, locus YPL106C, strain sse1, stronger effect = lower value): 0.956
- normalized growth (S. cerevisiae deletion strains, locus YPL240C, strain hsp82, stronger effect = lower value): 0.98
- normalized growth (S. cerevisiae deletion strains, locus YPL241C, strain CIN2, stronger effect = lower value): 1.01
- normalized growth (S. cerevisiae deletion strains, locus YPL256C, strain CLN2, stronger effect = lower value): 1.09
- normalized growth (S. cerevisiae deletion strains, locus YPR119W, strain clb2, stronger effect = lower value): 1
- normalized growth (S. cerevisiae deletion strains, locus YPR141C, strain kar3, stronger effect = lower value): 1
- normalized growth (S. cerevisiae deletion strains, locus YPR163C, strain tif3, stronger effect = lower value): 0.996
- normalized growth (S. cerevisiae deletion strains, locus YPR167C, strain met16, stronger effect = lower value): 1.01
- normalized growth (S. cerevisiae deletion strains, strain wtn01, stronger effect = lower value): 0.975
- normalized growth (S. cerevisiae strains, strain wild type, stronger effect = lower value): 1
